Active and inactive are the calls of the source. Unless noted, the rule behind the calls is not given here.

A short description of test [1]: A549 cell viability effects, profiling panel, calcein-AM fluorescence, 48 h, basal (AID 1162). Note: test concentration not given here. The note with it: higher = more signal.
Test [2] is described as follows: adipocyte viability effects, profiling panel, cell-based, 3T3-L1 adipocytes, calcein-AM fluorescence, 48 h, basal (AID 1163). Note: test concentration not given here. The settings on record: 3T3-L1 adipocytes viability, higher = more signal.
A short description of test [3]: HepG2 cell viability effects, profiling panel, calcein-AM fluorescence, 48 h, basal (AID 1164). Note: test concentration not given here. The note with it: higher = more signal.
A short description of test [4]: MM1S cell viability effects, profiling panel, calcein-AM fluorescence, 48 h, basal (AID 1165).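 Note: viability of MM1S multiple myeloma cells under basal unstimulated conditions; test concentration not given here.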 The settings on record: higher = more signal.
A short description of test [5]: basal RPMI8226 viability, no added stimulus, profiling panel, cell-based, calcein-AM fluorescence, 48 h, PK04 Diversity Set (AID 1166).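 Note: cells grown under basal conditions without added stimulus; test concentration not given here.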 The settings on record: RPMI8226 myeloma viability, higher = more signal.
Test [6] is described as follows: basal HepG2 mitochondrial membrane potential changes, profiling panel, cell-based, JC-1 fluorescence, 24 h, 100 nL compound (AID 1167). Note: test concentration not given here. The note with it: higher = more signal.
Test [7] is described as follows: basal 3T3-L1 adipocyte mitochondrial potential changes, profiling panel, cell-based, JC-1 fluorescence, 3T3-L1 adipocytes, 24 h, 100 nL compound (AID 1168). Note: test concentration not given here. The note with it: JC-1 mitochondrial fluorescence, higher = more signal, called active from +8 up or from −8 down.
The nature of test [8]: basal RPMI8226 mitochondrial membrane potential changes, profiling panel, cell-based, JC-1 fluorescence, 24 h, 100 nL compound (AID 1169). Note: test concentration not given here. The settings on record: RPMI8226 myeloma, JC-1 mitochondrial potential fluorescence, higher = more signal.
Test [9] is described as follows: basal MM1S mitochondrial membrane potential changes, profiling panel, cell-based, JC-1 fluorescence, 24 h, 100 nL compound (AID 1170). Note: test concentration not given here. The note with it: higher = more signal.
Test [10] is described as follows: A549 lung cancer cell viability effects, profiling panel, resazurin fluorescence, 24 h, PK04 Diversity Set (AID 1171). Note: test concentration not given here. The settings on record: higher = more signal, called active from +8 up or from −8 down. For orientation: Resazurin is reduced to fluorescent resorufin, in cell work by metabolically active cells.
Test [11] can be described thus: HepG2 liver cancer cell viability effects, profiling panel, resazurin fluorescence, 24 h, PK04 Diversity Set (AID 1172). Note: test concentration not given here. The settings on record: higher = more signal.
A short description of test [12]: basal S. cerevisiae growth modulation, no modifier, primary screen, OD600, strain BY4716, 24 h, basal condition (AID 1173). The note with it: OD600, 24 h, higher = more signal, called active from +8 up or from −8 down.
A short description of test [13]: MM1S myeloma cell viability, profiling panel, resazurin fluorescence, basal, 24 h, PK04 Diversity Set (AID 1174).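 Note: MM1S multiple myeloma cell line; test concentration not given here.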 The settings on record: higher = more signal, called active from +8 up or from −8 down.
For test [14], the target named is Dihydroorotate dehydrogenase (quinone), mitochondrial (Plasmodium falciparum (isolate 3D7)) (UniProt Q08210). Description: PfDHODH enzyme inhibitors, primary screen, biochemical, C-terminal His tag, absorbance 600 nm (AID 1175).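 Note: recombinant parasite enzyme with a five histidine tag at its C terminus; test concentration not given here.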 The note with it: DCIP absorbance 600 nm, higher = more signal, called active from +8 up or from −8 down.
Chain of Dihydroorotate dehydrogenase (quinone), mitochondrial (Plasmodium falciparum (isolate 3D7)) (Q08210 whole entry, looked up): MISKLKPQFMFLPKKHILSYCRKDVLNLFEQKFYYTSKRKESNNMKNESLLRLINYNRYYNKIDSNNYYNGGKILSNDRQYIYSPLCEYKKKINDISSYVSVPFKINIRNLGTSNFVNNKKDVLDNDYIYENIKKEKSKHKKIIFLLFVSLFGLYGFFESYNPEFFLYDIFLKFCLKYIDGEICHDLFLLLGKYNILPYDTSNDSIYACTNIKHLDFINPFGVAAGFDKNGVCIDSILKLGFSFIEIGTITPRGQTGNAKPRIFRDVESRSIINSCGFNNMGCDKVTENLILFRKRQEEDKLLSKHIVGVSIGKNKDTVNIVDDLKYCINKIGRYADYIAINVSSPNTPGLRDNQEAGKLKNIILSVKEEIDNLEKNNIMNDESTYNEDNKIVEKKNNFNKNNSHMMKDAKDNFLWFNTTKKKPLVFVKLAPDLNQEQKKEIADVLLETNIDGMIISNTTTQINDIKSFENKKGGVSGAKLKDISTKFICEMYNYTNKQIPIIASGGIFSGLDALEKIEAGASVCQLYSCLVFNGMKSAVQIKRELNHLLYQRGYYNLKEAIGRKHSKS
A short description of test [15]: P. aeruginosa biofilm formation inhibitors, primary screen, strain PAO1, LB-PBS medium, absorbance 600 nm (AID 1176). Note: test concentration not given here. The settings on record: P. aeruginosa PAO1 growth/biofilm, A600, 12 h; higher = more signal.
Test [16] can be described thus: S. cerevisiae RM11-1a growth modifiers, primary screen, strain RM11-1a, OD600, basal, 24 h (AID 1177).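 Note: cultures grown under basal conditions with no added stressor; test concentration not given here.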 The note with it: OD600, 24 h, higher = more signal, called active from +8 up or from −8 down.
The nature of test [17]: E. coli acrAB mutant growth effects, primary screen, E. coli filamentation inducers, strain DRC39, OD650, 24 h (AID 1178).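 Note: growth measured as culture turbidity by optical density at 650 nm; test concentration not given here.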 The note with it: higher = more signal, called active from +8 up or from −8 down.
Test [18] is described as follows: E. coli acrAB mutant growth effects, primary screen, E. coli filamentation inducers, strain DRC39, OD650, 48 h (AID 1179).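 Note: screen aims at cell division blockers that make cells filament.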 The settings on record: E. coli DRC39 delta-acrAB growth, higher = more signal, called active from +8 up or from −8 down.
Test [19] in a line: RPMI8226 myeloma cell viability, profiling panel, resazurin fluorescence, basal, 24 h, PK04 Diversity Set (AID 1180).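 Note: RPMI8826 multiple myeloma cell line at 5000 cells per well; test concentration not given here.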 The note with it: higher = more signal.
In test [20] the target is E3 ubiquitin-protein ligase XIAP (Homo sapiens) (UniProt P98170). Description: XIAP binders, primary screen, biophysical, small-molecule microarray, fluorescence 635 nm (AID 1181).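 Note: score merges 667 nm emission and signal to noise over triplicate slides.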 The settings on record: small-molecule microarray binding, higher = more signal.
Chain of E3 ubiquitin-protein ligase XIAP (Homo sapiens) (P98170 whole entry, looked up): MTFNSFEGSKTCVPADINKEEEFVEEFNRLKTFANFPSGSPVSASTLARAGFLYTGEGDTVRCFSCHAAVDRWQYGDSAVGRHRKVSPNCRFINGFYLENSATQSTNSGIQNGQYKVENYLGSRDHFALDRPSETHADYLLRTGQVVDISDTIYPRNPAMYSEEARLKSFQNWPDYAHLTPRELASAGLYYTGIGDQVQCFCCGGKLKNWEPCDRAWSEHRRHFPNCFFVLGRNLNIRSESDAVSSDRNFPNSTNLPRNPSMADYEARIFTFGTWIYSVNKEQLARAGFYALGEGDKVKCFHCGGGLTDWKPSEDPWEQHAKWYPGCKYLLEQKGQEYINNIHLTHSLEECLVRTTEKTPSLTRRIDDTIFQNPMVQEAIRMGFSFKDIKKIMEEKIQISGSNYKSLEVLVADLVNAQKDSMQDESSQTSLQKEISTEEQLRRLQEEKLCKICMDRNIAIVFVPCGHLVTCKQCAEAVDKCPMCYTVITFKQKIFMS

As for `COc1ccc([Si](C)(C)[C@H]2[C@H](CC(=O)N3CCC[C@H]3CO)O[C@@]3(C(=O)N(Cc4ccc(N5CCOC5=O)cc4)c4ccccc43)[C@@H]2C)cc1`, the z-score in test [1] is -0.585; in [2], 0.722; in [3], -0.557; in test [4], -2.27; in test [5], -3.98; in test [6], 2.41. The z-score in test [7] is 0.388 (inactive); in [8], -1.06; in test [9], -0.325; in test [10] it was 0.0083 (inactive); in test [11], -0.0717; in [12], 0.686 (inactive). Also, the z-score in test [13] is -0.255 (inactive); in test [15], 0.189 (inactive); in [16], 1.35 (inactive); in test [17], 0.0286 (inactive); in [18], -0.16 (inactive); in test [19] it was -0.404. The composite z-score was -2.97 (inactive) in [14] and -0.0356 in test [20].

On to `[N-]=[N+]=Nc1ccccc1C[C@]1(C(=O)NCC(O)CO)COC(c2ccc(OCCCO)cc2)=N1` (stereo not given in full), for which the z-score in test [1] is 0.67; in [2], 1.11; in test [3], 0.409; in test [4], 0.195; in [5] it was -0.0237; in test [6], 0.244. Besides, the z-score in [7] was -0.257 (inactive); in test [8], -0.847; in test [9], 0.639; in [10] it was 0.837 (inactive); in [11], 0.586; in test [12], -0.226 (inactive). For the same compound, the z-score in test [13] is 0.303 (inactive); in [15], 1.19 (inactive); in test [16], 1.73 (inactive); in test [17], 0.87 (inactive); in [18] it was -0.155 (inactive); in test [19], 0.747. The composite z-score in test [14] was 1 (inactive); in test [20], 0.0449.

On to `CCOC(=O)C1=C[C@@H](C(C)C)N(S(=O)(=O)c2ccc(C)cc2)[C@H]1c1ccc(C(F)(F)F)cc1`, for which the z-score in test [1] is -0.731; in test [2], -0.448; in test [3] it was -1.53; in [4] it was -2.91; in test [5], -1.65; in test [6] it was 3.7. Moreover, the z-score in test [7] was -0.216 (inactive); in test [8], -0.208; in test [9], -0.446; in test [10], 0.793 (inactive); in [11], -0.698; in test [12], 2.42 (inactive). Besides, the z-score in [13] was -0.267 (inactive); in test [15], -0.0322 (inactive); in [16] it was 2.24 (inactive); in test [17], -0.227 (inactive); in [18] it was -0.442 (inactive); in test [19], -1.58. The composite z-score in test [14] is 0.919 (inactive); in [20], 0.109.

Turning to `CC(C)c1ccc(NN2C(C(O)c3ccc(C#N)cc3)C=CC3C(=O)N(c4ccccc4)C(=O)C32)cc1` (stereo not given), the z-score in [1] was -0.0204; in test [2] it was -0.708; in test [3], -0.21; in test [4], -0.303; in test [5], -0.0634; in test [6], -1.22. For the same compound, the z-score in test [7] was -0.662 (inactive); in test [8], 0.629; in test [9], 0.179; in test [10], -1.28 (inactive); in test [11], -2; in [12], -1.67 (inactive). Moreover, the z-score in test [13] was -1.26 (inactive); in [15] it was 1.94 (inactive); in test [16] it was 1.15 (inactive); in [17], -0.526 (inactive); in test [18] it was -0.926 (inactive); in [19], -1.48. Moreover, the composite z-score in test [14] was -0.0438 (inactive); in test [20], -0.152.

Regarding `CCCCC(CC)C(O)C1C=CC2C(=O)N(c3ccccc3)C(=O)C2N1Nc1ccccc1F` (stereo not given), the z-score in [1] was 0.389; in [2] it was -0.21; in test [3], -0.553; in test [4], 0.566; in test [5], 0.203; in [6], -0.639. The z-score in test [7] is -0.511 (inactive); in test [8] it was 0.51; in [9], -0.775; in test [10], 0.653 (inactive); in test [11], 0.518; in test [12], 0.814 (inactive). Further, the z-score in test [13] is 0.888 (inactive); in test [15] it was 0.657 (inactive); in test [16] it was 0.732 (inactive); in [17], 0.207 (inactive); in test [18] it was 0.644 (inactive); in [19] it was 0.767. The results for the composite z-score in test [14] and in [20] were 0.301 (inactive) and 0.0727, respectively.
